# Results filed as inconclusive are left out. Where a structure was tested more than once in an assay, its records may differ in their call. Activity calls are given as the source filed them. The calls were made as follows, unless noted: active = hit-call score of the fitted dose curve at least 0.9, where 1 is the maximum; inconclusive = response in the unintended direction; inactive = score below 0.9.
# Biological target: frog Thyroid hormone Receptor alpha (TRa), thra-a (gene 397942) (UniProt P15204)
# Assay: ATG_frTRa_XSP2: Attagene TRANS-FACTORIAL Multi-Species (XSP2) HepG2 Assay for frog Thyroid hormone Receptor alpha (TRa) (AID 2283839);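 as to AC50: AC50 reflects induction of frog TRa-driven reporter mRNA above DMSO baseline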
# Conditions: not given
# Outline: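 Reporter transcripts were measured by RT-PCR with capillary electrophoresis after 24 h dosing of HepG2 carrying transiently transfected multi-reporter units, including a chimeric frog TRa-GAL4 construct. Activity was taken as increase over DMSO vehicle.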
# Sequence of frog Thyroid hormone Receptor alpha (TRa), thra-a (gene 397942) (P15204 whole entry, looked up): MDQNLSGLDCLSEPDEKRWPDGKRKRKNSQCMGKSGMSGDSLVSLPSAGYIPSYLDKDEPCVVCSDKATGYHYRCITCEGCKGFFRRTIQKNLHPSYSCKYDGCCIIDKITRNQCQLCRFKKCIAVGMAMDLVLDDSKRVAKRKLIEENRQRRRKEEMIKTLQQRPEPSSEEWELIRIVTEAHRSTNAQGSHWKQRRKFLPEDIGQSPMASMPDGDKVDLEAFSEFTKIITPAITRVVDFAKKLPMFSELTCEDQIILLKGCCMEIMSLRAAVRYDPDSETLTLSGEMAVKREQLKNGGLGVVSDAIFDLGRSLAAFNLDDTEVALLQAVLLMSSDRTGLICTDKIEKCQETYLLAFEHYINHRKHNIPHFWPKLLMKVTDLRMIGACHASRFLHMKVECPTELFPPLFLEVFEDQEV
Compound,outcome,AC50
CCC(=O)O[C@H]1CC[C@H]2[C@@H]3CCC4=CC(=O)CC[C@]4(C)[C@H]3CC[C@]12C,inactive,–
C[C@]12CCC(=O)C=C1CC[C@@H]1[C@@H]2CC[C@]2(C)C(=O)CC[C@@H]12,inactive,–
Cc1cc(-c2ccc(N)c(C)c2)ccc1N,inactive,–
CC(c1ccc(O)cc1)(c1ccc(O)cc1)c1ccc(O)cc1,inactive,–
c1cc2ccc3cccc4ccc(c1)c2c34,inactive,–
CCOC(=O)C(O)(c1ccc(Cl)cc1)c1ccc(Cl)cc1,inactive,–
ClC(Cl)=C(c1ccc(Cl)cc1)c1ccc(Cl)cc1,inactive,–
Oc1ccc(C(c2ccc(O)cc2)(C(F)(F)F)C(F)(F)F)cc1,inactive,–
CC(C)(O)C(=O)Nc1ccc([N+](=O)[O-])c(C(F)(F)F)c1,–,9930 nM (active)
Clc1ccc(C(c2ccccc2Cl)C(Cl)(Cl)Cl)cc1 (stereo not drawn),inactive,–
CC(C)(c1ccccc1)c1ccc(O)cc1,inactive,–

# Biological target: human Thyroid hormone Receptor beta (TRb), THRB (gene 7068) (UniProt P10828)
# Assay: ATG_hTRb_XSP2: Attagene TRANS-FACTORIAL Multi-Species (XSP2) HepG2 Assay for human Thyroid hormone Receptor beta (TRb) (AID 2283840);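 also: actives raise reporter mRNA so potency reflects agonist-like gain of signal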
# Conditions: not given
# Outline: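 Activity of exogenous human TRb–Gal4 fusion measured by reporter mRNA from RT-PCR and capillary electrophoresis, 24 h after dosing transfected HepG2. 6-alpha-fluorotestosterone (3 nM) and norgestrel (1.5 nM) present. Gain-of-signal fit relative to DMSO.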
# Sequence of human Thyroid hormone Receptor beta (TRb), THRB (gene 7068) (P10828 whole entry, looked up): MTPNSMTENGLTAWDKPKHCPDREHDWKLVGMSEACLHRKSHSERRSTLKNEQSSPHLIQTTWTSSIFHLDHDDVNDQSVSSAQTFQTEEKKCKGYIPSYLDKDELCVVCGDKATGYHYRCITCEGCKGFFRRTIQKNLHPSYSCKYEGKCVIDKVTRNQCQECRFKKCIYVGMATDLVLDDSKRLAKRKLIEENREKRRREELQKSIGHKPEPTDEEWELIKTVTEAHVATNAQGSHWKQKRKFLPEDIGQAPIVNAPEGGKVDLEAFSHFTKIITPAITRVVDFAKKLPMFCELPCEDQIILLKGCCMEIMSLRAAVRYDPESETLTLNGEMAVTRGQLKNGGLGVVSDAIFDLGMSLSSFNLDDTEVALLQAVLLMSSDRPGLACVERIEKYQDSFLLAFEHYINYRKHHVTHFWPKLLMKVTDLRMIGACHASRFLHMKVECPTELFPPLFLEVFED
Compound,AC50,outcome
CCC(=O)O[C@H]1CC[C@H]2[C@@H]3CCC4=CC(=O)CC[C@]4(C)[C@H]3CC[C@]12C,157 nM (active),inactive
C[C@]12CCC(=O)C=C1CC[C@@H]1[C@@H]2CC[C@]2(C)C(=O)CC[C@@H]12,–,inactive
Cc1cc(-c2ccc(N)c(C)c2)ccc1N,–,inactive
CC(c1ccc(O)cc1)(c1ccc(O)cc1)c1ccc(O)cc1,–,inactive
c1cc2ccc3cccc4ccc(c1)c2c34,–,inactive
CCOC(=O)C(O)(c1ccc(Cl)cc1)c1ccc(Cl)cc1,–,inactive
ClC(Cl)=C(c1ccc(Cl)cc1)c1ccc(Cl)cc1,–,inactive
C[C@]12CCC(=O)C=C1CC[C@@H]1[C@@H]2CC[C@@]2(C)[C@H]1CC[C@]2(C)O,–,inactive
CC(C)(O)C(=O)Nc1ccc([N+](=O)[O-])c(C(F)(F)F)c1,–,inactive
Clc1ccc(C(c2ccccc2Cl)C(Cl)(Cl)Cl)cc1 (stereo not drawn),–,inactive
CC(C)(c1ccccc1)c1ccc(O)cc1,–,inactive

# Test system: not listed separately
# Assay: CPHEA_Stoker_NIS_Cytotoxicity: Cytotoxicity Assessment for CPHEA's Radioactive Iodide Uptake (RAIU) Assay for Sodium/Iodide Symporter (NIS) Inhibition, Stoker and Laws Labs (AID 2283897);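 as to AC50: active means loss of ATP signal versus DMSO meaning cytotoxicity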
# Conditions: not given
# Outline: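 CellTiter-Glo ATP luminescence gauged viability in HEK293T cells expressing human NIS after 2 h chemical exposure. Concentrations ran 0.001–100 uM in 0.5% DMSO; DMSO served as baseline for the loss-of-signal fit.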
Compound,AC50,outcome
CCC(=O)O[C@H]1CC[C@H]2[C@@H]3CCC4=CC(=O)CC[C@]4(C)[C@H]3CC[C@]12C,646 nM (active),–
CCSC(=O)N(CC)C1CCCCC1,–,inactive
CCC(C)c1cc([N+](=O)[O-])cc([N+](=O)[O-])c1O (stereo not drawn),–,inactive
O=S(=O)(O)C(F)(F)C(F)(F)C(F)(F)C(F)(F)F,–,inactive
O=C(O)C(F)(F)C(F)(F)C(F)(F)C(F)(F)C(F)(F)C(F)(F)C(F)(F)C(F)(F)C(F)(F)F,–,inactive
O=NN(c1ccccc1)c1ccccc1,–,inactive
NS(=O)(=O)C(F)(F)C(F)(F)C(F)(F)C(F)(F)C(F)(F)C(F)(F)C(F)(F)C(F)(F)F,–,inactive
O=C(O)C(F)(F)C(F)(F)C(F)(F)C(F)(F)C(F)(F)C(F)(F)C(F)(F)C(F)(F)F,–,inactive
Cc1ccccc1CO[C@@H]1C[C@@]2(C(C)C)CC[C@]1(C)O2,–,inactive
Cc1cccc(C)c1N,–,inactive
CCOC(=O)C(O)(c1ccc(Cl)cc1)c1ccc(Cl)cc1,–,inactive
ClC(Cl)=C(c1ccc(Cl)cc1)c1ccc(Cl)cc1,–,inactive
CO/C=C(/C(=O)OC)c1ccccc1COc1cccc(C(F)(F)F)n1,–,inactive
O=S(=O)(O)C(F)(F)C(F)(F)C(F)(F)C(F)(F)C(F)(F)C(F)(F)F,–,inactive
ClC1=C(Cl)[C@]2(Cl)[C@@H]3[C@@H](Cl)[C@H]4O[C@H]4[C@@H]3C1(Cl)C2(Cl)Cl,–,inactive
CCC(C)(c1ccc(O)cc1)c1ccc(O)cc1,–,inactive
CCOP(=S)(OCC)SCSC(C)(C)C,–,inactive
Oc1c(Cl)c(Cl)c(Cl)c(Cl)c1Cl,–,inactive
Oc1ccc(C(c2ccc(O)cc2)(C(F)(F)F)C(F)(F)F)cc1,–,inactive
CC#Cc1cc(C)nc(Nc2ccccc2)n1,–,inactive
CC(C)(O)C(=O)Nc1ccc([N+](=O)[O-])c(C(F)(F)F)c1,–,inactive
ClC1=C(Cl)[C@]2(Cl)[C@@H]3[C@@H]4C[C@@H]([C@H]5O[C@@H]45)[C@@H]3[C@@]1(Cl)C2(Cl)Cl,–,inactive
c1ccc(-c2ccccc2)cc1,–,inactive
COc1ccc(O)c(C(C)(C)C)c1,–,inactive
CCCCCCCCCC[N+](C)(C)CCCCCCCCCC,–,inactive
CC(C)(c1ccccc1)c1ccc(O)cc1,–,inactive
Cc1cc2c3c(c1)C(c1ccccc1)=N[C@@H](NC(=O)c1ccncc1)C(=O)N3CC2,–,inactive
CCNc1nc(NC(C)C)nc(SC)n1,–,inactive

# Read-out: not listed separately
# Assay: CEETOX_H295R_11DCORT_noMTC: CeeTox H295R High-throughput Steroidogenesis Assay for 11-Deoxycortisol (11DCORT), maximum tolerated concentration (MTC) filtered results only (AID 2283911; active = hit-call score of the fitted dose curve at least 0.9, where 1 is the maximum; inactive = score below 0.9)
# Conditions: actives raise or lower the signal
# Outline: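 Values carry no filtering for maximum tolerated concentration: medium from forskolin-primed (10 uM, 48 h) H295R cells after 48 h chemical exposure (0.1% DMSO) was MTBE-extracted, and 11-deoxycortisol quantified by reverse-phase HPLC-MS/MS. Fitting was bidirectional against DMSO.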
row,Compound,outcome
1,O=C(O)C(F)(F)C(F)(F)C(F)(F)C(F)(F)C(F)(F)C(F)(F)C(F)(F)C(F)(F)C(F)(F)F,inactive
2,Oc1c(Cl)c(Cl)c(Cl)c(Cl)c1Cl,inactive
3,CCCCCCOC(=O)c1ccccc1C(=O)OCCCCCC,inactive

# Read-out: not listed separately
# Assay: CEETOX_H295R_OHPREG_noMTC: CeeTox H295R High-throughput Steroidogenesis Assay for OH-Pregnenolone (OHPREG), maximum tolerated concentration (MTC) filtered results only (AID 2283912; active = hit-call score of the fitted dose curve at least 0.9, where 1 is the maximum; inactive = score below 0.9)
# Conditions: actives raise or lower the signal
# Outline: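 Steroidogenesis in H295R cells (OECD 456, modified): after 48 h forskolin priming and 48 h chemical treatment, secreted 17alpha-hydroxypregnenolone is measured by HPLC-MS/MS. Activity is fitted in both directions against DMSO; concentrations are not filtered by MTT-based MTC.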
row,Compound,outcome
1,CCCCCCCCOC(=O)c1ccccc1C(=O)OCCCCCCCC,inactive
2,O=C(O)C(F)(F)C(F)(F)C(F)(F)C(F)(F)C(F)(F)C(F)(F)C(F)(F)C(F)(F)C(F)(F)F,inactive
3,Oc1c(Cl)c(Cl)c(Cl)c(Cl)c1Cl,inactive
4,CCCCCCOC(=O)c1ccccc1C(=O)OCCCCCC,inactive
